The full list was thinned out, with hits kept by preference.
PglD inh: inhibitors of Campylobacter jejuni PglD acetyltransferase; purified PglD enzyme, DTNB colorimetric CoA detection; inhibition, % at 12.5 µM; hit rate 0.098% among 360,000; AID 602405; in the data active means inhibition above about 16%, passing the limit was not always enough; inconclusive means no clear call, values can overlap the other calls
DENV2 CPE rescue: inhibitors of DENV2 cytopathic effect | DENV2-infected cells, cytopathic effect rescue, plate reader | CPE inhibition, % at 9.99 µM | hit rate 1.7% among 350,000 | AID 651640; in the data active means CPE inhibition above about 20%, passing the limit was not always enough; inconclusive means no clear call, values can overlap the other calls; tested in BHK-21 cells;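 further: 0% = median of neutral control wells and 100% = median of positive control wells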
Rtt109 Vps75: C. albicans Rtt109 histone acetyltransferase inhibition | purified Rtt109/Vps75, ThioGlo CoA-SH fluorescence, 4 h | inhibition, % at 34.9 µM | hit rate 0.16% among 330,000 | AID 540336;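 active means inhibition of at least 50% in every replicate; inconclusive means best replicate reaches 50% inhibition but some replicates fall short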
Target sequence (Q5AAJ8 whole entry, looked up): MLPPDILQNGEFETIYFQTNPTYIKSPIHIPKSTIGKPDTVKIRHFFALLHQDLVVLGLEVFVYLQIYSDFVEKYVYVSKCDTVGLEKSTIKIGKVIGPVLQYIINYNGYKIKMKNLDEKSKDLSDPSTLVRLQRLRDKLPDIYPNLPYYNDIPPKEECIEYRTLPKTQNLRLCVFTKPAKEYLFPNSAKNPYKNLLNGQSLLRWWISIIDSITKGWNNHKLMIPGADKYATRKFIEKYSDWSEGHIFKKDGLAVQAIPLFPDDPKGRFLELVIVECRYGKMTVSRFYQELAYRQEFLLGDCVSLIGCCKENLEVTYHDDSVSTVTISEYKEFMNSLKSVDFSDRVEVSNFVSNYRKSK
Glyco luc inh: blocks N-linked glycosylation in D54 reporter cells. hit rate 0.23% among 360,000. reporter increase, % at 12.5 µM. D54 ERlucT glycosylation luciferase reporter, 24 h; percent of 100 nM tunicamycin response;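 active means mean luciferase reporter signal, scaled so untreated is 0 and the glycosylation-blocking control 100, at or above a set limit in every replicate; inconclusive means mean reaches the limit but not every replicate does; inactive means mean below the limit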;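 further: luciferase carries N-glycosylation sites so blocking glycosylation raises the light; 0% = median of neutral control wells and 100% = median of 100 nM tunicamycin wells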
* hit, by the source's call; i = inactive; ? = inconclusive; / = not tested or not shown; ! = repeats disagree.

SMILES	PglD inh	DENV2 CPE rescue	Rtt109 Vps75	Glyco luc inh
CNC[C@H]1Oc2c(NC(=O)c3ccc(-c4nccs4)cc3)cccc2C(=O)N([C@H](C)CO)C[C@H]1C	-1.5	40.8*	/	/
C[C@H]1CN([C@@H](C)CO)C(=O)c2cc(NS(=O)(=O)c3cn(C)cn3)ccc2O[C@@H]1CN(C)Cc1ccccc1	-4.9	23.7*	/	/
CS(=O)(=O)N(Cc1ccc(C(=O)NN=C2CCCC2)cc1)c1ccccc1	/	/	7.2	2.6
O=C(NCc1nc2ccccc2[nH]1)C1=C[C@H](c2ccc(C(F)(F)F)cc2)C[C@H](OCCCCO)O1	-5.9	21.3*	-6.2	-1.7
Cc1ccc(C(=O)NC(=C(Cl)Cl)S(=O)(=O)c2ccc(Cl)cc2)cc1	/	0.4	6.0	53.9*
O=C(COc1ccc(-c2nnco2)cc1)NCc1ccccc1Cl	/	42.9*	0.1	1.4
O=C(C[C@H]1CC[C@@H]2NC[C@@H](O)COC[C@H]2O1)NCCc1ccccc1	-0.9	8.5	/	/
COc1ccc(NC(=O)Nc2ccc3c(c2)C(=O)N([C@H](C)CO)C[C@@H](C)[C@H](CN(C)C(=O)C2CCCCC2)OCCCC[C@H](C)O3)cc1	1.2	20.7*	/	/
C[C@@H]1CN([C@H](C)CO)C(=O)c2cccc(NC(=O)Nc3ccccc3)c2O[C@@H]1CN(C)Cc1ccc(Cl)c(Cl)c1	3.2	75.8*	/	/
CCOC(=O)COc1ccc(Br)cc1/C=C1\SC(N)=NC1=O	6.1	37.5*	2.7	1.0
Nc1c2ccccc2nc2ccccc12	-0.5	3.4	i	33.4*!
Cc1ccc(-n2ncc3c(=O)[nH]c(SCC(=O)N4CCC(C)CC4)nc32)cc1C	2.9	-2.4	8.0	1.9
C[C@@H]1CN([C@H](C)CO)C(=O)Cc2cc(NC(=O)Cn3cnnn3)ccc2O[C@H]1CN(C)C(=O)Nc1ccc2c(c1)OCO2	0.1	4.1	/	/
COCC(=O)N1C[C@@H]2[C@H](c3ccccc31)[C@H](CO)N2Cc1ccccc1F	6.7	-12.1	/	/
O=[N+]([O-])c1ccc(COc2ccccc2CN2CCCC2)cc1	0.4	1.9	-4.3	3.2
O=C(Cc1ccccc1)N1CC[C@H]2[C@H](CO)Nc3ccc(C#Cc4cccc(F)c4)cc3[C@H]21	/	3.1	/	/
C[C@@H]1CN([C@@H](C)CO)C(=O)c2cc(NS(=O)(=O)c3ccccc3)ccc2O[C@H]1CN(C)C(=O)Nc1cccc2ccccc12	1.6	27.0*	/	/
COc1ccccc1NC(=O)N1C[C@H]2[C@@H](c3ccccc31)[C@@H](CO)N2CC1CCCC1	2.6	7.8	/	/
COCC(=O)Nc1ccc2c(c1)[C@@H]1C[C@@H](CC(=O)N(C)C)O[C@H](CO)[C@@H]1O2	-1.1	18.1	/	/
C/C=C/c1cnc2c(c1)C(=O)N([C@@H](C)CO)C[C@H](C)[C@H](CN(C)S(=O)(=O)c1ccc(OC)cc1)O2	-1.5	-12.5	/	/
CCOC(=O)c1cnc2ccccc2c1NCCO	-2.3	/	12.8	3.1
CCCN1[C@@H]2c3ccc(-c4ccc(F)cc4)c(=O)n3C[C@H]1[C@H](CO)[C@H]2C(=O)NCC	/	11.4	/	/
Cc1c(Cl)cccc1NC(=O)CC1Sc2ccccc2NC1=O (stereo not drawn)	-0.9	0.8	-7.0	2.3
COc1ccc(NC(=O)N(C)C[C@@H]2Oc3c(NC(=O)c4cc(C)nn4C)cccc3C(=O)N([C@H](C)CO)C[C@H]2C)cc1	-5.0	0.9	/	/
COc1ccc(S(=O)(=O)Nc2ccc3c(c2)CC(=O)N([C@H](C)CO)C[C@@H](C)[C@H](CN(C)C(=O)NC(C)C)O3)cc1	2.6	-10.2	/	/
SMILES	PglD inh	DENV2 CPE rescue	Rtt109 Vps75	Glyco luc inh
O=C(Nc1ccc(F)cc1)N1C[C@@H]2[C@H](c3ccccc31)[C@@H](CO)N2Cc1ccccc1Cl	0.6	?	/	/
COc1ccc(NC(=O)N(C)C[C@@H]2Oc3ccc(NC(=O)c4ccncc4)cc3CC(=O)N([C@@H](C)CO)C[C@@H]2C)cc1	-2.0	28.4*	/	/
CC(C)C#Cc1ccc([C@@H]2[C@@H](C#N)N(C(=O)C3CCC3)[C@@H]2CO)cc1	2.6	-9.9	/	/
COc1ccc(NC(=O)N(C)C[C@@H]2Oc3ccc(NC(=O)c4ccncc4)cc3CC(=O)N([C@H](C)CO)C[C@@H]2C)cc1	7.4	44.0*	/	/
COCCNC(=O)C1CC2Cn3c(nc4cc(C)c(C)cc43)C2N1C (stereo not drawn)	3.5	29.1*	5.9	4.1
O=C(NCCCN1CCOCC1)c1cc(-c2cccs2)on1	0.1	0.3	2.7	45.7*
COCCNC(=S)N1CCN(S(=O)(=O)c2ccc(Cl)s2)CC1	-4.1	44.7*	-1.6	-0.1
COc1cc2c[n+](C)c3c4ccccc4ccc3c2cc1OC	/	5.6	-1.1	33.9*
COCC(=O)Nc1ccc2c(c1)OC[C@@H](C)N(CC1CC1)C[C@@H](C)[C@@H](OC)CN(C)C2=O	1.5	8.3	/	/
COc1ccc(S(=O)(=O)N(C)C[C@@H]2Oc3c(NS(=O)(=O)c4ccc(F)cc4)cccc3C(=O)N([C@H](C)CO)C[C@@H]2C)cc1	1.9	?	/	/
CSCC[C@H](NC(=O)OC(C)(C)C)C(=O)N1CCC(C(=O)N[C@@H](C)C(=O)NCc2ccc(F)cc2)CC1	7.0	35.7*	-6.6	0.7
C[C@@H]1CN([C@@H](C)CO)C(=O)Cc2cc(NS(=O)(=O)c3cn(C)cn3)ccc2O[C@H]1CN(C)Cc1ccc(-c2ccccc2)cc1	/	26.3*	/	/
CN1C(=O)c2cc(NC(=O)C3CC3)ccc2OC[C@H]2O[C@@H](CC(=O)Nc3ccc(F)cc3)CC[C@@H]21	2.3	-0.4	/	/
COc1ccc2nc(Cl)cc(Cl)c2c1	-3.3	-6.3	-2.5	1.1
c1cc(-c2ccc(C3[C@H]4CNC[C@@H]3N4CC3CCCC3)cc2)ccn1 (stereo partly drawn)	/	-1.0	/	/
O=[N+]([O-])c1cccc(COc2ccccc2CN2CCCC2)c1	-3.5	58.0*	-9.5	2.1
O=C(/C=C/c1c[nH]c2ccccc12)c1cccc2ccccc12	-2.9	/	3.0	29.7*
C[C@H](CO)N1C[C@H](C)[C@H](CN(C)S(=O)(=O)c2ccc(Oc3ccccc3)cc2)OCc2cn(nn2)CCCC1=O	-1.7	22.1*	/	/
O=C1[C@H]2[C@@H](c3ccc(F)cc3)N3C(=O)N(c4cccc(Cl)c4)C(=O)[C@@]3(Cc3ccccc3)[C@H]2C(=O)N1C1CCCCC1	3.0	-2.6	9.3	72.2*
N#C[C@H]1[C@H](c2ccccc2)[C@H](CO)N1C(=O)CCN1CCCCC1	2.8	-2.8	/	/
CCN(CC(=O)Nc1cc(Cl)ccc1C)C(=O)c1ccc2c(c1)NC(=O)C(C)S2 (stereo not drawn)	1.0	50.2*	-3.8	-4.9
COc1ccccc1S(=O)(=O)N1CC[C@@H]2[C@@H](CO)Nc3ccc(-c4ccc(F)cc4)cc3[C@@H]21	-2.4	-21.7	/	/
C/C=C/c1ccc2c(c1)O[C@@H](CN(C)C(=O)NC(C)C)[C@H](C)CN([C@@H](C)CO)S2(=O)=O	1.0	2.4	/	/
O=C(CC(F)(F)F)N1C[C@@H]2[C@H](c3ccccc31)[C@H](CO)N2C(=O)C1CCCC1	9.8	21.0*	/	/
C=C(C)CSc1nc2c(c(=O)[nH]c(=O)n2C)n1Cc1ccccc1	4.6	-10.5	-2.7	-2.8
SMILES	PglD inh	DENV2 CPE rescue	Rtt109 Vps75	Glyco luc inh
O=C(Cc1ccccc1)N[C@H]1C=C[C@@H](CC(=O)N2CCOCC2)O[C@H]1CO	-3.9	52.8*	/	/
CCCC#Cc1cnc2c(c1)C(=O)N([C@H](C)CO)C[C@@H](C)[C@H](CN(C)CCC)O2	-1.7	-5.9	/	/
C[C@H](CO)N1C[C@H](C)[C@H](CN(C)Cc2ccc3c(c2)OCO3)Oc2ccc(NC(=O)c3ccncc3)cc2CC1=O	2.9	11.4	/	/
Cc1cc(C)c(NC(=S)N(Cc2cccnc2)Cc2ccco2)c(C)c1	-2.4	48.8*	9.7	-1.0
CN1CCN(C(=O)C[C@@H]2CC[C@H]3[C@@H](COC[C@H](O)CN3Cc3cccc(Cl)c3)O2)CC1	-3.3	2.1	/	/
C[C@H]1CN([C@@H](C)CO)C(=O)c2cc(C3=CCCC3)cnc2O[C@H]1CN(C)C(=O)C1CCOCC1	4.3	11.5	/	/

Compound activity deposited in PubChem BioAssay by Broad Institute.
